Bioassay records as filed in PubChem BioAssay.
Most compounds without a hit are left out; they make up all but 7.9% or so of the library.
KB-3-1 tox: qHTS assay for MDR1-selective chemotherapeutics: Primary screen using the parental adenocarcinoma cell KB-3-1; KB-3-1 viability, CellTiter-Glo ATP luminescence, 72 h; Potency, µM (top dose mostly 46.1 µM), actives largely listed as cytotoxic; 400,000 compounds, 1.4% hits; further: on the % scale 0 is the no-effect control and ±100 the full control effect; nearly all actives have a fitted effect of over 60% in size
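KB-3-1 cells, DMEM (no phenol red) + 10% FBS; compound by pin transfer, 72 h, 37 °C. Readout: CellTiter-Glo luminescence after 10 min. Data normalized, curve-fitted.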
MCF10A rereplic: A quantitative high throughput screen for small molecules that induce DNA re-replication in MCF 10a normal breast cells; Potency, µM (doses to about 46.1 µM), for the others: at the highest dose activity, positive = re-replication, usual class: activators; 350,000 compounds, 2.9% hits; AID 624296, 2012; MCF 10A DNA re-replication, Hoechst nuclear intensity, 48 h; further: % of control where 0% means no effect; nearly all actives have a fitted effect of over 50% in size
HT1080NT lethal: qHTS for induction of synthetic lethality in tumor cells producing 2HG: qHTS for the HT-1080-NT fibrosarcoma cell line; HT-1080-NT fibrosarcoma viability, CellTiter-Glo ATP luminescence, 48 h; Potency, µM (doses to about 46.1 µM), without a hit: top-dose activity, negative = less viability, most hits filed as cytotoxic; 360,000 compounds, 1.6% hits; AID 686970, 2013;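 further: NT is the 2HG producing partner of a matched IDH1 knockdown line; 0% = DMSO-treated cells and -100% = media-only wells without cells; nearly all actives have a fitted effect of over 55% in size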
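A 48-hour cytotoxicity screen used HT-1080-NT cells plated 2 hours before compound delivery. ATP-based CellTiter-Glo luminescence measured viability, normalized to DMSO and no-cell controls.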
HT1080 IDH1KD tx: qHTS for induction of synthetic lethality in tumor cells producing 2HG: qHTS for the HT-1080-IDH1KD cell line; 360,000 compounds, 2% hits; Potency, µM (top dose mostly 46.1 µM), for inactives: at the top dose activity, negative = toxicity, usual class: cytotoxic; AID 686971, 2013; HT-1080 IDH1 knockdown viability, ATP luminescence, 48 h;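 further: 0% = DMSO wells and -100% = cell-free medium wells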
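Assay cells: HT-1080 with IDH1 knockdown, 750 per well, RPMI/5% FBS. Exposure: 48 h at 37 °C following 2 h pre-incubation. Read: CellTiter-Glo luminescence; fitted concentration-response, curve class assigned.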
KB-V1 cytotox: qHTS assay for MDR1-selective chemotherapeutics: Primary screen using the drug-selected MDR subline cells KB-V1 | 400,000 compounds, 3.4% hits | KB-V1 MDR cells viability, CellTiter-Glo, 72 h | AID 1347076, 2019 | Potency, µM (series often up to 46.1 µM), hits mostly cytotoxic; further: on the % scale 0 is the no-effect control and ±100 the full control effect; nearly all actives have a fitted effect of over 60% in size
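Drug-selected KB-V1 cells, grown in DMEM lacking phenol red with 10% FBS, receive compound titrations; after three days at 37 degrees C, surviving cell ATP is quantified by CellTiter-Glo luminescence and responses normalized and curve-fitted.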
SW480 rerep: A quantitative high throughput screen for small molecules that induce DNA re-replication in SW480 colon adenocarcinoma cells; SW480 DNA re-replication, Hoechst DNA content imaging, 48 h; Potency, µM (top dose mostly 46.1 µM), for the others: at the highest dose re-replication activation, actives largely listed as activators; 340,000 compounds, 1.8% hits; further: % of control where 0% means no effect; nearly all actives have a fitted effect of over 55% in size
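Compounds, transferred as 23 nL by pin tool, were incubated with cells for 48 hr; DNA content per nucleus was then quantified by Hoechst staining and fluorescence plate imaging.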
Starred values were filed as active, the others as inactive; i = inactive; ? = inconclusive; · = not tested or not shown. The call rests on the fitted dose curve; in most records, active means well fitted curve in the direction sought with a large enough effect; inconclusive means small, poorly fitted or top-dose-only effect, or another doubt; inactive means no such curve, though single readings can be large; an effect the other way counts as inactive or inconclusive. Potency means the concentration at half of the fitted maximal effect.

SMILES | KB-3-1 tox | MCF10A rereplic | HT1080NT lethal | HT1080 IDH1KD tx | KB-V1 cytotox | SW480 rerep
CCOc1cc(/C=C(/C#N)C(=O)Nc2ccc(O)cc2)cc(Br)c1O | 1.03µM* | 0.184µM* | 1.84µM* | 2.31µM* | ? | 2.06µM*
C/C(=N/NC(=O)CSc1nc2ccccc2s1)c1ccncc1 | i | 29.1% | -14.1% | -4.4% | i | -1.1%
CC(=O)Oc1ccc(CN2C(=O)C(CCc3ccccc3)ON=C2c2cnccn2)cc1 (stereo not given) | i | · | ? | -23.5% | i | ·
Cc1ccc(C)c(NC(=O)CN(C)C(=O)c2cccc(S(=O)(=O)N3CCCC3)c2)c1 | i | 0.6% | -4.0% | -1.2% | ? | -1.0%
O=C(Nc1ccc(Cl)cc1)c1ccc(-n2cnnc2)cc1 | i | · | · | · | i | ·
CCOC(=O)c1c(NC(=O)C(Sc2ccccc2)c2ccccc2)sc(C(=O)N(C)C)c1C (stereo not given) | ? | ? | -4.3% | ? | 2.91µM* | ?
CSc1ccccc1NC(=O)COc1ccc(Cl)cc1Cl | ? | 4.6% | -15.9% | -21.3% | i | ?
CCOC(=O)c1cc(-c2ccc(OC)c(S(=O)(=O)NC3CCCCC3)c2)on1 | i | · | · | · | i | ·
CCn1cc(C(=O)OCC(=O)c2cc(C)n(-c3ccc(OC(F)F)cc3)c2C)c(=O)c2ccc(C)nc21 | i | 13µM* | -8.5% | 11.9% | 23.1µM* | ?
N#Cc1c(NC(=O)CSc2nnc(-c3ccccc3)o2)sc2c1CCCC2 | i | 5.8µM* | -7.0% | -3.0% | i | 8.5%
N#C/C(=C(/O)c1ccc([N+](=O)[O-])o1)c1nc2ccccc2[nH]1 | ? | 3.26µM* | 23.9% | -0.9% | ? | ?
COc1ccc(C(=O)/C=C/c2ccc(OCc3ccccc3)cc2)cc1CSCC(=O)O | i | 23.1µM* | ? | ? | i | ?
CC1(C)CC(=O)C=C(NCc2cccc(C(F)(F)F)c2)C1 | i | -5.3% | -1.0% | -0.2% | ? | 9.2µM*
CN1CCN(C(CNC(=O)C(=O)Nc2ccccc2)c2ccc3c(c2)OCO3)CC1 (stereo not given) | i | · | · | · | i | ·
OCCNc1nc(N2CCN(Cc3ccccc3)CC2)nc2ccccc12 | i | 15.4% | 1.5% | 3.6% | 20.6µM* | -1.8%
CCOc1ccc(S(=O)(=O)c2cn(Cc3ccc(C)cc3)c3ccc(OC)cc3c2=O)cc1 | i | · | · | · | ? | ·
O=C1Nc2ccccc2/C1=N/N=C/c1cccc(O)c1 | i | -0.9% | 3.1% | -3.6% | i | 0.2%
O=C(NCCO)C(=O)Nc1c2c(nn1-c1ccc(F)cc1)CSC2 | i | · | · | · | i | ·
N#Cc1c(-c2ccc(Cl)cc2)n(O)c2ccccc12 | 7.31µM* | 3.66µM* | 10.3µM* | 14.6µM* | 3.66µM* | 8.2µM*
CC(C)C(Cl)=NOC(=O)Nc1ccc(S(N)(=O)=O)cc1 | i | 2.91µM* | -1.0% | ? | i | ?
CCOC(=O)c1c(-c2ccccc2)oc2ccc(O)c(CN3CCN(C)CC3)c12 | ? | 23.1µM* | ? | ? | 20.6µM* | 15.0%
CC(C)(C)c1ccc(/C=N/Nc2nncn2N)cc1 | i | 11.6µM* | -19.7% | ? | i | 25.7%
COc1ccc(C23CC4CC(CC(C4)C2)C3)cc1C(=O)NCCN(C)C | i | ? | ? | ? | i | ?
COc1cc(-c2nc3n(n2)C(c2ccc(F)cc2)C2=C(CCCC2=O)N3)cc(OC)c1OC (stereo not given) | i | -1.2% | -14.9% | -26.9% | i | 0.7%
O=C(CSC(=S)N1CCSCC1)c1ccc(Cl)cc1 | 8.2µM* | ? | 9.9% | -2.6% | 9.2µM* | 1.6%
SMILES | KB-3-1 tox | MCF10A rereplic | HT1080NT lethal | HT1080 IDH1KD tx | KB-V1 cytotox | SW480 rerep
CCCCCCCCCCCCCC[N+](C)(C)C | · | 45.7% | · | · | · | ?
Cc1ccc(SCCNC(=O)c2ccc(C)c(S(=O)(=O)Nc3cccc(C)c3)c2)cc1 | i | 12.9% | ? | ? | ? | 1.3%
C=C1CC(COc2cc(=O)oc3ccccc23)(c2ccccc2)OC1=O (stereo not given) | 10.3µM* | 2.59µM* | 16.4µM* | 5.17µM* | ? | 28.0%
COc1cc(N2C(=O)C=CC2=O)ccc1N1C(=O)C=CC1=O | 18.4µM* | 6.51µM* | ? | 9.2µM* | ? | 13µM*
O=C(Nc1nnc([C@@H]2C[C@H](O)[C@@H](CO)O2)s1)Nc1ccc(F)cc1F | i | · | 4.0% | ? | i | ·
CCCCc1oc2ccccc2c1C(=O)c1cc(I)c(N(CC)CCOCC)c(I)c1 | i | · | · | · | i | ·
CC(=O)N1CCC2(CC1)OC(=O)C(C)=C2C(=O)Nc1ccccc1C(F)(F)F | i | · | · | · | i | ·
CN=C(C)c1c(O)c2ccccc2oc1=O | i | ? | -0.1% | 6.6% | i | -12.0%
Cc1cc(C(=O)CSc2nc3ccccc3c(=O)n2C)c(C)n1Cc1ccc2c(c1)OCO2 | ? | 10.2% | 0.7% | 5.8µM* | ? | 3.2%
CCOc1ccc2nc(NCCNC(=S)NCCCN(C)C)c(C#N)cc2c1 | i | 11.6µM* | -24.4% | ? | i | 16.4µM*
O=C1COc2cc(S(=O)(=O)CCC(=O)NC3CCCCC3)c(Cl)cc2N1 | i | · | · | · | i | ·
Clc1ccccc1C(c1ccccc1)(c1ccccc1)n1ccnc1 | i | 14.3µM* | ? | ? | 14.6µM* | 2.5%
O=C(CSc1nnc(-c2ccc3c(c2)OCO3)n1-c1ccccc1)c1ccc(Cl)cc1 | i | 11.6% | -5.0% | 11.5% | 16.4µM* | -1.0%
Cc1c(C(=O)Nc2cccc([N+](=O)[O-])c2)csc1-c1ccccc1 | i | ? | -12.4% | -16.8% | 8.2µM* | 3.3%
Brc1ccccc1C1CC(c2ccccc2)=Nc2ccccc2N1 (stereo not given) | i | 23.1µM* | -22.5% | -24.6% | i | ?
COC(=O)c1cnc(Nc2nc(C(N)c3ccccc3Cl)cs2)nc1C(F)(F)F (stereo not given) | i | · | ? | ? | i | ·
O=C(Cn1c(=O)n(-c2ccc(F)cc2)c(=O)c2sccc21)c1ccccc1 | i | -3.7% | -4.2% | 0.9% | 20.6µM* | -103.9%
